18 compounds from PubChem BioAssay AID2331 (The Scripps Research Institute Molecular Screening Center, 2010) can be followed below.

The other results are listed elsewhere or left out. Unmarked numbers belong to inactive results. Activity calls are given as the source filed them. No stated cut-off is given here; in the data, active means inhibition above about 9.5%; inactive means the rest.

The target in the experiment is Serine/threonine-protein phosphatase 5 (Homo sapiens) (UniProt P53041). The experiment can be described thus: PP5 phosphatase inhibitors, confirmation, biochemical, fluorescence, human (AID 2331). Particulars: Purified PP5, fluorogenic phosphatase substrate, at 6.7 µM, stronger effect = higher value.
Chain of Serine/threonine-protein phosphatase 5 (Homo sapiens) (P53041 whole entry, looked up): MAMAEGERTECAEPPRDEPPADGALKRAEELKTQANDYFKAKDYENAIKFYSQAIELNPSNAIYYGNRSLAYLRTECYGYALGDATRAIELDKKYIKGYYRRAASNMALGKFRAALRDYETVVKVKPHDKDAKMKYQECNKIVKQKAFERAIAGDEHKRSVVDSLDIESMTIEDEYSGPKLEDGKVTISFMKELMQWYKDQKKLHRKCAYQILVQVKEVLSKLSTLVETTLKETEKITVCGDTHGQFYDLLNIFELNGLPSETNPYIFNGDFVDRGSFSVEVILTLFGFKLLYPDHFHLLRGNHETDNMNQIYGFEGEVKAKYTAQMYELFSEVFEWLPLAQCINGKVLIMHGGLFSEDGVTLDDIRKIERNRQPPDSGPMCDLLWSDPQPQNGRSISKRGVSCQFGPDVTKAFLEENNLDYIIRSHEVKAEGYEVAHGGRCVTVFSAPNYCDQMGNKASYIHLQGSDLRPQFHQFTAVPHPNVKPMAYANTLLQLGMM
Consider `COc1ccc(OC)c(C(=O)c2ccc(C(=O)O)cc2)c1`, for which the inhibition (commonly the relative decrease from the control value, in per cent) was -7.99%. On to `O=[N+]([O-])c1cccc2ncccc12`, for which the inhibition was -1.87%. For `O=C(C1=C[C@H](c2ccc(C(F)(F)F)cc2)C[C@H](OCc2ccc(CO)cc2)O1)N1CCN(Cc2ccccc2)CC1`, the inhibition is 3.97%.

Take `CNC(=S)NNC(=O)c1oc2nc(-c3ccccc3)cc(-c3ccco3)c2c1N`: the inhibition was -5.36%. The value for `C[C@@]12C(=O)N(c3cccc(Br)c3)C(=O)N1[C@H](c1ccc(Cl)cc1)[C@@H]1C(=O)N(C3CCCCC3)C(=O)[C@@H]12` was 7.67%.

For `O=C(O)c1n[nH]nc1-c1ccccc1`, the inhibition was 41.3% (active). With `COc1cc(/C=C2/SC(=S)N(Cc3ccccc3)C2=O)cc(OC)c1O`, the inhibition is 0.02%.

Take `Cc1nnc(SCc2nc3ccccc3nc2C)s1`: the inhibition was -2.92%. As for `Cc1nc(NC(CC(C)C)C(=O)O)c2nc(C)oc2n1` (stereo not drawn), the inhibition was -2.93%. As for `CCN1CCN(CCNC(=O)c2ccc(/C=C3/Sc4ccccc4N(Cc4cccc(C)c4)C3=O)cc2)CC1`, the inhibition is 1.06%.

For `CN(c1ccccc1)S(=O)(=O)c1ccc(NC(=O)COc2ccccc2)cc1`, the inhibition was 1.21%. For `COc1cc(C(F)(F)F)c(C(=O)N(C)c2ccc(Cl)cc2)cn1`, the inhibition is -0.02%. The value for `Cc1sc(NC(=O)C2C3CCC(O3)C2C(=O)O)c(C(=O)OC(C)C)c1-c1ccc(Cl)cc1` (stereo not drawn) was 3.03%; that for `COCCN1C=C2C(=O)C(C)(OC(=O)C3CCCC3)C(=O)C=C2C=C1c1ccsc1` (stereo not drawn) was 43.5% (active). Consider `N#Cc1c(N2CCCCC2)nc(N)c2c(N)nc(SCC(=O)O)cc12`, for which the inhibition is 36.8% (active). Consider `CCOC(=O)Nc1ccc2c(c1)N(C(=O)CN1CCN3CCCC3C1)c1ccccc1CC2` (stereo not drawn), for which the inhibition is -4.11%. Take `O=c1ccc2c(-c3ccccc3S(=O)(=O)O)c3ccc(O)c(O)c3oc-2c1O`: the inhibition is 3.55%. As for `CN(C)c1nc(N)nc(CSc2nnnn2-c2cccc3ccccc23)n1`, the figure is -0.03%.
